# PubChem BioAssay (Tox21)
# Several values for one entry are separate records, joined by “and”; a condition that tells them apart may be missing. Equal entries are not always repeated. Records with an inconclusive call do not appear. A call without a number means that no potency is given here. Some structures have more than one record in an assay (separate samples or runs), and their calls can disagree. Activity calls are given as the source filed them. The call rests on the fitted dose curve; in most records, active means well fitted curve in the direction sought with a large enough effect in the repeat runs; inconclusive means weak or mixed curves; inactive means no such curve, though single readings can be large; an effect the other way counts as inactive or inconclusive.
# Experiments:
# [1] = Caspase-3/7 induction in HepG2 cells by small molecules, qHTS assay (AID 1346978); further: nearly all actives have a fitted effect of over 15% in size; further: potency means the concentration at half of the fitted maximal effect
# Summary of the method: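 Wild-type HepG2 cells, 2,000/well, settled 5 hr at 37 C and 5% CO2, then compound-treated for 17 hr; caspase-3/7 activity read by luminescent Caspase-Glo 3/7 after 30 min at room temperature.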
# [2] = Caspase-3/7 induction in CHO-K1 cells by small molecules, qHTS cell viability counter screen (AID 1346979); further: nearly all actives have a fitted effect of over 35% in size; further: potency means the concentration at half of the fitted maximal effect
# Summary of the method: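 Following a 5hr settling period, CHO-K1 cells at 1,500 per well received DMSO-dissolved compounds. Cell viability was quantified 16hr later by CellTiter-Fluor fluorescence, measured after 1hr with reagent at 37C.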
# [3] = Caspase-3/7 induction in CHO-K1 cells by small molecules, qHTS assay (AID 1346980); further: nearly all actives have a fitted effect of over 15% in size
# Summary of the method: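 Wild-type CHO-K1 cells exposed to compounds for 17hr at 37 C, 5% CO2. Caspase-3/7 activity then measured by Caspase-Glo 3/7 luminescence after 30min at room temperature.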
# [4] = biological target: Nuclear receptor subfamily 1 group I member 2 (Homo sapiens) (UniProt O75469); experiment: Human pregnane X receptor (PXR) small molecule agonists, qHTS assay (AID 1346982); further: nearly all actives have a fitted effect of over 35% in size; further: potency means the concentration at half of the fitted maximal effect
# Summary of the method: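 Cells: HepG2 stably carrying PXR-Luc. Medium held 5% charcoal-stripped FBS. Compounds in DMSO added after 5 hr plating, incubated 24 hr, then luminescence quantified with ONE-Glo.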
# [5] = biological target: Nuclear receptor subfamily 1 group I member 2 (Rattus norvegicus) (UniProt Q9R1A7); experiment: Rat pregnane X receptor (rPXR) activation by small molecules, qHTS assay (AID 1346983); conditions: rPXR luciferase reporter cells, One-Glo luminescence, 24 h; max activation: stronger effect = higher value; further: nearly all actives have a fitted effect of over 20% in size
# Summary of the method: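 Cell-based rPXR activation assay: rPXR cells, 2,000 per well, rested 5hr at 37 C, then exposed to compounds in DMSO for 24 hr at 37 C. Luciferase activity read by One-Glo luminescence after 30 min at room temperature.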
# [6] = biological target: Nuclear receptor subfamily 1 group I member 2 (Homo sapiens) (UniProt O75469); experiment: CYP3A4 induction through human pregnane X receptor (PXR) by small molecules, qHTS assay (AID 1346984); further: nearly all actives have a fitted effect of over 40% in size
# Summary of the method: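 Quantitative HTS in DPX-2 cells, i.e. HepG2 transfected with PXR response element and CYP3A4-promoter luciferase. Compounds in DMSO incubated 24hr at 37C; then P450-Glo CYP3A4 substrate, 3uM final, 3hr; One-Glo luminescence.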
# [7] = biological target: Nuclear receptor subfamily 1 group I member 2 (Homo sapiens) (UniProt O75469); experiment: Human pregnane X receptor (PXR) activation by small molecules, qHTS assay (AID 1346985); further: nearly all actives have a fitted effect of over 40% in size
# Summary of the method: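 DPX-2 cells (HepG2 co-transfected with a PXR response element and a CYP3A4-promoter luciferase construct) were seeded at 2,000 per well, rested 5 hr at 37C, then exposed to DMSO-dissolved compounds for 24 hr. Activation was read as luciferase luminescence.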
# [8] = biological target: Cytochrome P450 2D6 (Homo sapiens) (UniProt P10635); experiment: Cytochrome P450 Family 2 Subfamily D Member 6 (CYP2D6) small molecule antagonists: luciferase reporter qHTS assay (AID 1671196); further: nearly all actives have a fitted effect of over 50% in size; further: potency means the concentration at half of the fitted maximal effect
# Summary of the method: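 Enzyme and proluciferin substrate were first combined with test chemical for 10 min at room temperature. Adding NADPH regeneration solution started a 1 h reaction, stopped with luciferin detection reagent and read by luminescence 20 min later.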
# [9] = Caspase-3/7 induction in HepG2 cells by small molecules, qHTS cell viability counter screen (AID 1346981); further: nearly all actives have a fitted effect of over 30% in size; further: potency means the concentration at half of the fitted maximal effect
# Summary of the method: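 Cell viability is measured as a cytotoxicity counter screen alongside the Caspase-Glo 3/7 readout in identical wells. Wild-type HepG2 cells are treated with test compounds for 16 hr at 37 C before CellTiter-Fluor addition and a 1-hr incubation.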
# [10] = biological target: Cytochrome P450 2C19 (Homo sapiens) (UniProt P33261); experiment: Cytochrome P450 Family 2 Subfamily C Member 19 (CYP2C19) small molecule antagonists: luciferase reporter qHTS assay (AID 1671197); further: nearly all actives have a fitted effect of over 65% in size; further: potency means the concentration at half of the fitted maximal effect
# Summary of the method: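 CYP2C19 P450-Glo, 1536-well qHTS. Cpd + enzyme/proluciferin substrate 10 min RT; + NADPH regen, 37C 1 h; stop with luciferin detection reagent, 20 min RT, luminescence (RLU). Pos ctrl ketoconazole.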
# Chain of Nuclear receptor subfamily 1 group I member 2 (Rattus norvegicus) (Q9R1A7 whole entry, looked up): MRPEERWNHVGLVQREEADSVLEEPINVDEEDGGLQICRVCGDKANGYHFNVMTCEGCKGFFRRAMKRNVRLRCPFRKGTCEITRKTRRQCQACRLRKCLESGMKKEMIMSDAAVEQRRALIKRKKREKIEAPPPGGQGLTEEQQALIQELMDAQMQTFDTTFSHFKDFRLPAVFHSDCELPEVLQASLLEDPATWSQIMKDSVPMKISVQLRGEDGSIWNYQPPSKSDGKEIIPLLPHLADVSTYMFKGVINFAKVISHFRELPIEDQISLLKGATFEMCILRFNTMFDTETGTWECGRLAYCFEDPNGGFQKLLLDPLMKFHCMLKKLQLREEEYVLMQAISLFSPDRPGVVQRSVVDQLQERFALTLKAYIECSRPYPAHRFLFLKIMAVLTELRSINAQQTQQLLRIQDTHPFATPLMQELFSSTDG
# Chain of Cytochrome P450 2C19 (Homo sapiens) (P33261 whole entry, looked up): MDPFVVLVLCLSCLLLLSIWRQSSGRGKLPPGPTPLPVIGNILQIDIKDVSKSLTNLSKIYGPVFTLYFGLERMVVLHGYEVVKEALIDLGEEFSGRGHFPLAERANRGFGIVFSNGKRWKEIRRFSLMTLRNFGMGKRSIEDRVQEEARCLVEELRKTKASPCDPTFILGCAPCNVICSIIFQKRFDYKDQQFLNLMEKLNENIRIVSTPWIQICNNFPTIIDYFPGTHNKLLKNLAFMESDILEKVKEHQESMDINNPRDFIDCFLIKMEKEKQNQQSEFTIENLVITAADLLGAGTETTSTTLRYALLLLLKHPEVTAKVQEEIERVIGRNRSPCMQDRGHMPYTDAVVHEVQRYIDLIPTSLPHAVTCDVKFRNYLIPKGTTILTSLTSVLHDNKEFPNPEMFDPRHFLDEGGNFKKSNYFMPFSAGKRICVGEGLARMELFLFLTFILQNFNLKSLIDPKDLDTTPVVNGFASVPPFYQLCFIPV
# Chain of Nuclear receptor subfamily 1 group I member 2 (Homo sapiens) (O75469 whole entry, looked up): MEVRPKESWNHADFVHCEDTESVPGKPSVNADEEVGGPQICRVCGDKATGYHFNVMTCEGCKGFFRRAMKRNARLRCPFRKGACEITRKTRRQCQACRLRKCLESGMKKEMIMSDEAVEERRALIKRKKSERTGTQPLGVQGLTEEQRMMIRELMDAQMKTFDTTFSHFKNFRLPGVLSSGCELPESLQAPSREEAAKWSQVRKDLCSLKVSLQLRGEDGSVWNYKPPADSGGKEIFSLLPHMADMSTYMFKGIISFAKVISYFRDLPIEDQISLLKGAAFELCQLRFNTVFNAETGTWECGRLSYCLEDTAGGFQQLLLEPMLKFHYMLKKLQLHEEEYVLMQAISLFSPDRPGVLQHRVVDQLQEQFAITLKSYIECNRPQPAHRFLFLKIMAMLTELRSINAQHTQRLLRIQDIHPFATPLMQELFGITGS
# Chain of Cytochrome P450 2D6 (Homo sapiens) (P10635 whole entry, looked up): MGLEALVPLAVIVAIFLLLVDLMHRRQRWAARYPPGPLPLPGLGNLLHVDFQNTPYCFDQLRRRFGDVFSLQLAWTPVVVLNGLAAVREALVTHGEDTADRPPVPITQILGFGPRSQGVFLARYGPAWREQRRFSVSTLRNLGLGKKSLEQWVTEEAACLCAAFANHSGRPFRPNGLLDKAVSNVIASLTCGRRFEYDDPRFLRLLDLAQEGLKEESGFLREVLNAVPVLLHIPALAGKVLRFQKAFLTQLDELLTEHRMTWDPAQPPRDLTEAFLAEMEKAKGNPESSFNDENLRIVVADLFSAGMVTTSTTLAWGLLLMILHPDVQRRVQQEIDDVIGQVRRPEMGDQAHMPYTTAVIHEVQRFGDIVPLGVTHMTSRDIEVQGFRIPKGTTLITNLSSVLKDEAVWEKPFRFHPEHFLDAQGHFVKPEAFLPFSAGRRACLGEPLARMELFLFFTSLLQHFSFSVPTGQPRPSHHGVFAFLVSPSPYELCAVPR
SMILES,Potency [1],Potency [2],Potency [3],Potency [4],max activation [5],Potency [6],Potency [7],Potency [8],Potency [9],Potency [10]
OC[C@@H](O)[C@@H](O[C@@H]1O[C@H](CO)[C@H](O)[C@H](O)[C@H]1O)[C@H](O)[C@@H](O)CO,inactive,inactive,inactive,inactive,-8.22% (inactive),inactive,inactive,inactive,–,–
C=CN1CCCC1=O,inactive,inactive,inactive,inactive,–,–,–,inactive,inactive,inactive
Cc1ccc(S(=O)(=O)NCl)cc1,inactive,inactive,inactive,inactive,4.18% (inactive),inactive,inactive,inactive,–,–
O=C(O)CCCC(=O)O,inactive,inactive,inactive,inactive,–,–,–,22 µM (active) and inactive,–,–
FC(F)(F)C(Cl)Br (centres undefined),inactive,inactive,inactive,inactive,-0.375% (inactive),inactive,inactive,inactive,–,inactive
C[C@]12CC[C@@H]3c4ccc(O)cc4CC[C@H]3[C@@H]1CC[C@H]2O,11.1 µM (active),49.4 µM (active) and 54.5 µM (active),inactive,–,–,–,–,inactive,–,4.06 µM (active) and 17.8 µM (active)
CCO[Si](CCCNC(N)=O)(OCC)OCC,inactive,inactive,inactive,inactive,–,–,–,inactive,–,inactive and 56.4 µM (active)
C[N+](C)(C)CCO,inactive,inactive,inactive,inactive,–,–,–,inactive,–,inactive
CC/C(=C(/CC)c1ccc(O)cc1)c1ccc(O)cc1,inactive,60.6 µM (active) and 61.1 µM (active) and 26.6 µM (active),inactive,–,5.39% (inactive),–,–,–,–,–
CC(=O)[C@H]1CC[C@H]2[C@@H]3CC=C4C[C@@H](O)CC[C@]4(C)[C@H]3CC[C@]12C,inactive,inactive,inactive,24.3 µM (active) and 23.7 µM (active),-3.68% (inactive),inactive,inactive,inactive,–,inactive
ClC/C=C/CCl,inactive,inactive,inactive,inactive,–,–,–,62.8 µM (active) and inactive,–,inactive
C1CN(SSN2CCOCC2)CCO1,inactive,30.3 µM (active) and 48.6 µM (active),–,61.1 µM (active),–,–,–,78.9 µM (active) and 31.7 µM (active),inactive,35.2 µM (active) and 35.6 µM (active)
CCCCCCC(C)O (centres undefined),inactive,inactive,inactive,inactive,–,–,–,inactive,–,inactive
CCCCCC1C(=O)CCC1CC(=O)OC (centres undefined),inactive,inactive,inactive,inactive,–,–,–,inactive,–,993 nM (active) and 3.56 µM (active)
Oc1ccc(C(c2ccc(O)cc2)C(Cl)(Cl)Cl)cc1,inactive,54.5 µM (active),inactive,inactive and 61.1 µM (active),–,–,–,inactive,–,17.8 µM (active) and 20 µM (active)
C=C[Si](OCCOC)(OCCOC)OCCOC,inactive,inactive,inactive,inactive,–,–,–,28.4 µM (active) and inactive,–,–
Nc1cc(Cl)c(N)c(Cl)c1,inactive,inactive,inactive,68 µM (active) and 54.5 µM (active),–,–,–,25 µM (active),–,8.86 µM (active) and 71 µM (active)
Cc1ccc(N)c([N+](=O)[O-])c1,inactive,inactive,inactive,inactive,–,–,–,39.4 µM (active) and inactive,–,–
c1ccc2ncccc2c1,inactive,inactive,inactive,inactive,–,–,–,inactive,–,–
C=CCOC(=O)C(=C)C,inactive,inactive,inactive,inactive,–,–,–,inactive,–,inactive
C=CC(C)(O)CCC=C(C)C (centres undefined),inactive,inactive,inactive,inactive,–,–,–,inactive,–,inactive

SMILES,Potency [1],Potency [2],Potency [3],Potency [4],max activation [5],Potency [6],Potency [7],Potency [8],Potency [9],Potency [10]
COc1ccc(-c2coc3cc(O)cc(O)c3c2=O)cc1,inactive,69.1 µM (active),inactive,30.9 µM (active) and 30.6 µM (active),–,–,–,45.2 µM (active),–,20.2 µM (active) and 28.3 µM (active)
CC(=O)O[C@]1(C(C)=O)CC[C@H]2[C@@H]3C=C(Cl)C4=CC(=O)CC[C@]4(C)[C@H]3CC[C@@]21C,inactive,61 µM (active),inactive,68.5 µM (active) and inactive,–,inactive,inactive,inactive,–,–
CC1(C)NC(=O)N(c2ccc([N+](=O)[O-])c(C(F)(F)F)c2)C1=O,inactive,–,inactive,–,–,–,–,inactive,inactive,–
c1ccc2cc3ccccc3cc2c1,inactive,inactive,inactive,35.5 µM (active) and 21.7 µM (active),–,–,–,inactive,–,–
CCC/C=C/C=O,inactive,inactive,inactive,inactive,–,–,–,–,–,19.5 µM (active)
CCOC(=O)C(C)Oc1ccc(Oc2cnc3cc(Cl)ccc3n2)cc1 (centres undefined),inactive,inactive,inactive,inactive,–,–,–,32.5 µM (active),–,–
[O-]/[N+](=N\O)c1ccccc1,inactive,inactive,inactive,–,–,–,–,inactive,–,62.7 µM (active) and 39.9 µM (active)
O=C(O)COCCN1CCN(C(c2ccccc2)c2ccc(Cl)cc2)CC1 (centres undefined),inactive,inactive,inactive,inactive,1.59% (inactive),–,inactive,–,–,–
COC(=O)CC(=O)OC,inactive,inactive,inactive,56.7 µM (active) and inactive,–,–,–,inactive,–,–
CCCN1C=CN(C)C1,inactive,inactive,inactive,inactive,–,–,–,inactive,–,–
CC(C)=CCO,inactive,inactive,inactive,62.6 µM (active) and inactive,–,–,–,inactive,–,–
CN(C)CCCN1c2ccccc2Sc2ccc(Cl)cc21,–,54.5 µM (active) and 29.8 µM (active),–,–,–,–,–,–,61.1 µM (active) and 29.8 µM (active),–
Nc1cc([N+](=O)[O-])ccc1C(=O)O,inactive,inactive,inactive,inactive,–,–,–,inactive,–,inactive
Brc1nc2ccccc2s1,inactive,inactive,inactive,60.9 µM (active),–,–,–,inactive,–,35.5 µM (active) and inactive
Cc1ccc2c(c1)C(=O)OC2=O,inactive,inactive,inactive,inactive,–,–,–,inactive and 6.33 µM (active),–,inactive
C[C@]12CC[C@@H]3c4ccc(O)cc4CC[C@H]3[C@@H]1CC[C@@H]2O,–,61 µM (active) and 61.1 µM (active),inactive,–,-1.66% (inactive),–,–,8.92 µM (active) and inactive,inactive,7.95 µM (active) and 5.64 µM (active)
Cc1ccc(C(C)(C)C)c(O)c1,–,66.4 µM (active),inactive,inactive,–,–,–,inactive,inactive,–
C1COCCN1,inactive,inactive,inactive,inactive,–,–,–,inactive,–,inactive
C=C1C[C@H]2[C@@H]3C=C(C)C4=CC(=O)CC[C@]4(C)[C@H]3CC[C@]2(C)[C@@]1(OC(C)=O)C(C)=O,inactive,–,inactive,31.3 µM (active),–,inactive,inactive,inactive,inactive,28.9 µM (active) and 9.77 µM (active)
c1ccc2c(c1)ccc1cc3c(ccc4ccccc43)cc12,inactive,inactive,inactive,3.03 µM (active) and 1.71 µM (active),–,–,–,inactive,–,–
Cc1ccc([N+](=O)[O-])c(C)c1,inactive,inactive,inactive,inactive,–,–,–,inactive,–,8.94 µM (active) and inactive
